Pol kappa inh: blocks human DNA polymerase kappa activity; Q9UBT6; purified Pol kappa, fluorescent DNA synthesis assay, 10 min; Potency, µM (highest dose often 107 µM), usual class: inhibitors; 400,000 tested, 0.53% active; AID 588579
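Kinetic fluorescence readout at 0 and 10 min followed reaction start with substrate at 50 nM final. Beforehand, enzyme (10 nM Pol kappa) stood 15 min with compound at room temperature; buffer-only wells were negative controls.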
Pol beta inh: blocks human DNA polymerase beta activity; Potency, µM (highest dose often 114 µM), hits mostly inhibitors; P06746; AID 485314; Pol beta primer extension/strand displacement, fluorescence kinetic; 340,000 tested, 1.3% active
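Pol beta (10 nM) was preincubated with compound for 15 min at room temperature. The reaction was then started with 50 nM substrate and read immediately and after a further 10 min at room temperature.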
POLI inh: inhibitors of human DNA polymerase iota; Q9UNA4; 390,000 tested, 1% active; Potency, µM (series often up to 115 µM), most hits filed as inhibitors; Pol iota fluorescent replication assay, 10 min
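Fluorescent replication assay read twice, at 0 min and 10 min after adding 50 nM (final) substrate. Enzyme (10 nM) and compounds were first incubated 15 min at room temperature; enzyme-free buffer wells were negative controls.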
FEN1 inh: blocks human flap endonuclease 1 | Recombinant FEN1 flap cleavage, fluorescence, 15 min | P39748 | AID 588795 | Potency, µM (doses to about 114 µM), actives largely listed as inhibitors | 390,000 tested, 0.35% active; further: nearly all actives have a fitted effect of over 65% in size
Target sequence (P39748 whole entry, looked up): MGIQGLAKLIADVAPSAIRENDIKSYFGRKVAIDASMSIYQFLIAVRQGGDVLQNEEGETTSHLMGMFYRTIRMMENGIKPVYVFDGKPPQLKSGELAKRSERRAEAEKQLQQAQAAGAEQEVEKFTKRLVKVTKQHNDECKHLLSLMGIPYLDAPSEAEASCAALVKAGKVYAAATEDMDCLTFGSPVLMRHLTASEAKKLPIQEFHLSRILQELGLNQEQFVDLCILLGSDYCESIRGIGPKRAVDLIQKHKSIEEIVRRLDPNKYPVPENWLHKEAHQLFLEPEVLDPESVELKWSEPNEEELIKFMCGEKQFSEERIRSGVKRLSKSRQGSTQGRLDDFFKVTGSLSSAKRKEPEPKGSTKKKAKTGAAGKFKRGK
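Steps: FEN1 (10 nM) dispensed; compound added by pin tool; 15 min at room temperature; substrate added to 50 nM final; reads at 0 min and 15 min; data normalized and fitted (four-parameter Hill).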
Pol eta inh: DNA polymerase eta (human) inhibition. Potency, µM (titrated, usually from 114 µM), usual class: inhibitors. 390,000 tested, 1.2% active. Q9Y253. recombinant Pol eta, fluorescent DNA replication assay
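Pol eta (10 nM) was preincubated with compounds for 15 min at room temperature, after which fluorescent replication substrate (50 nM final) was added to start the reaction. Fluorescence was read kinetically at 0 and 10 min.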
WRN inhibitor: WRN helicase (human) inhibition; Q14191; WRN helicase unwinding, fluorescent forked duplex, kinetic; Potency, µM (series often up to 114 µM), usual class: inhibitors; 360,000 tested, 0.46% active; further: nearly all actives have a fitted effect of over 55% in size
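Kinetic fluorescence helicase assay: unwinding of a quenched forked DNA duplex (100 nM final) with 2 mM ATP final raises red fluorescence (525/598 nm). Compounds sat 15 min at room temperature with 20 nM WRN beforehand.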
Hits are given with their value; [ ] = dose if it differs, or a comment. In the library only some 2.4% were active in any assay of this set; here they are far more common. The call rests on the fitted dose curve; in most records, active means well fitted curve in the direction sought with a large enough effect; inconclusive means small, poorly fitted or top-dose-only effect, or another doubt; inactive means no such curve, though single readings can be large; an effect the other way counts as inactive or inconclusive.

COC(=O)/C=C/C(C)=C/C=C/C(C)=C/C=C/C=C(C)/C=C/C=C(C)/C=C/C(=O)O was read as Pol kappa inh 31.6µM.
For CCCOc1ccc(C(=O)Nc2ccc(S(=O)(=O)Nc3onc(C)c3C)cc2)cc1 the results were Pol kappa inh inactive, Pol beta inh inactive, POLI inh inconclusive, FEN1 inh inactive, Pol eta inh inactive and WRN inhibitor inactive.
Cc1cc(SCC(=O)Nc2ccc(F)cc2F)nc(=O)[nH]1 was read as Pol kappa inh inactive, Pol beta inh 15.8µM, POLI inh inconclusive, FEN1 inh inactive and Pol eta inh inconclusive.
Screening COc1cccc(N2[C@@H](CC(C)=O)c3ccc(/C=C/C(C)=O)cc3S2(=O)=O)c1 returned Pol kappa inh inactive, POLI inh 20µM, FEN1 inh inactive, Pol eta inh inconclusive and WRN inhibitor inactive.
For COc1ccccc1/C=N/N1C(=O)c2cccc3cccc(c23)C1=O the results were Pol kappa inh inactive, Pol beta inh inactive, POLI inh inactive, FEN1 inh inactive, Pol eta inh inactive and WRN inhibitor inactive.
`C/C=C(/C)C(=O)Nc1cccc(C2=NOC3(C2)C[C@H](C(N)=O)N(C(=O)c2ccc(Cl)cc2)C3)c1` (some centres not stated) gave Pol kappa inh inactive, Pol beta inh inactive, POLI inh inactive, FEN1 inh inactive, Pol eta inh inactive and WRN inhibitor inactive.
CC(=O)c1c(C)oc2c1cc(NS(=O)(=O)c1ccc(Br)cc1)c1ccccc12 was read as Pol kappa inh inactive, Pol beta inh inactive, POLI inh inactive, FEN1 inh inactive and Pol eta inh inactive.
For Cc1nc2cc(N3CCOCC3)c(NC(=O)C3CC3)cc2c(=O)n1Cc1ccccc1 the results were Pol kappa inh inconclusive, Pol beta inh inactive, POLI inh inconclusive, FEN1 inh inactive, Pol eta inh 20µM and WRN inhibitor inactive.
Cn1ncc(N=Cc2ccccc2)c1C(N)=O was read as Pol kappa inh inactive, Pol beta inh inactive, POLI inh inactive, FEN1 inh inactive, Pol eta inh inconclusive and WRN inhibitor inactive.
`Nc1nc(NCCc2ccccc2)c2[nH]cnc2n1` gave Pol kappa inh inactive, POLI inh inconclusive and FEN1 inh inactive.
CCOc1cccc(C2C=C(c3ccc4c(c3)OCO4)NC(c3ccccc3F)N2)c1O (configuration not stated) was read as Pol kappa inh inactive, POLI inh inconclusive and FEN1 inh inactive.
For CCOC(=O)Cc1ccc(NC(=O)N2CC(C)Oc3ccc(Cl)cc32)cc1 (configuration not stated) the results were Pol kappa inh inactive, Pol beta inh inactive, POLI inh inactive, FEN1 inh inactive and Pol eta inh inactive.
Screening C[C@H](NC(=O)CNC(=O)[C@@H](NC(=O)[C@H](Cc1ccccc1)NC(=O)CNC(=O)CNC(=O)[C@@H](N)Cc1ccccc1)[C@@H](C)O)C(=O)N[C@@H](CCCN=C(N)N)C(=O)N[C@@H](CCCCN)C(=O)N[C@@H](CO)C(=O)N[C@@H](C)C(=O)N[C@@H](CCCN=C(N)N)C(=O)N[C@@H](CCCCN)C(N)=O returned Pol kappa inh inactive.
For COc1ccc(C(C)=O)cc1COc1ccccc1[N+](=O)[O-] the results were Pol kappa inh inactive, Pol beta inh inactive, POLI inh inactive, FEN1 inh inactive, Pol eta inh inactive and WRN inhibitor inactive.
Screening O=C(CCN1CCN(c2ccccc2)CC1)N/N=C/c1ccc(O)c(O)c1O returned Pol kappa inh 3.5µM, Pol beta inh 2.8µM, POLI inh 1.3µM, FEN1 inh 28µM, Pol eta inh 22µM and WRN inhibitor 40µM.
O=C(O)CCCC(=O)Nc1cc([N+](=O)[O-])ccc1O was read as Pol kappa inh inactive, Pol beta inh inactive, POLI inh inactive, FEN1 inh inactive, Pol eta inh inactive and WRN inhibitor inactive.
For O=C(OCC1OC(n2ncc(=O)[nH]c2=O)C(OC(=O)c2ccccc2)C1OC(=O)c1ccccc1)c1ccccc1 (configuration not stated) the results were Pol kappa inh inconclusive, Pol beta inh inconclusive, POLI inh inconclusive, FEN1 inh inactive, Pol eta inh 89µM and WRN inhibitor inactive.
Screening COc1ccc(OC)c(NC(=O)c2nnn(CC(=O)Nc3ccc4c(c3)OCO4)c2N)c1 returned Pol kappa inh inactive, Pol beta inh inconclusive, POLI inh inactive, FEN1 inh inactive, Pol eta inh 16µM and WRN inhibitor inactive.
`O=C1C2C3C=CC(C4CC34)C2C(=O)N1/N=C/c1ccc(-c2ccc(F)cc2[N+](=O)[O-])o1` (configuration not stated) gave Pol kappa inh inactive, Pol beta inh inactive, POLI inh inactive, FEN1 inh inactive, Pol eta inh inactive and WRN inhibitor inactive.
Screening O=C(N/N=C/c1ccccn1)c1sc2ccccc2c1Cl returned Pol kappa inh inactive, Pol beta inh 44.7µM, POLI inh inactive, FEN1 inh inconclusive, Pol eta inh inconclusive and WRN inhibitor inconclusive.
`CNCc1nc(-c2ccc[nH]2)c2cc(Cl)ccc2n1` gave Pol kappa inh inactive, POLI inh inactive and FEN1 inh inconclusive.
For C[N+]1(C)CCC(=C2c3ccccc3CC(=O)c3sccc32)CC1 the results were Pol kappa inh inactive, Pol beta inh 7.9µM, POLI inh 16µM, FEN1 inh inactive, Pol eta inh inactive and WRN inhibitor inactive[11.6 µM].
`O=S(=O)(c1ccccc1)N1CCN(S(=O)(=O)c2ccccc2)CC1` gave Pol kappa inh inactive, POLI inh inactive and FEN1 inh inactive.
Screening CNC[C@H](O)c1cccc(O)c1 returned Pol kappa inh inactive, Pol beta inh inactive, POLI inh inactive, FEN1 inh inactive and Pol eta inh inactive.
Screening CCOC(=O)c1ccc(NC(=O)Nc2cccc(C)n2)cc1 returned Pol kappa inh inactive, Pol beta inh inactive, POLI inh inactive, FEN1 inh inactive, Pol eta inh inactive and WRN inhibitor inactive.
`CN(C)c1ccc(C=c2c3ccccc3n3c2cc(-c2ccccc2)[n+]3C)cc1` gave Pol kappa inh inactive, POLI inh inconclusive, FEN1 inh 8.9µM, Pol eta inh inconclusive and WRN inhibitor inconclusive.
Screening Cc1cc2nc3c(=O)[nH]c(=O)nc-3n(C[C@H](O)[C@H](O)[C@H](O)COP(=O)(O)OP(=O)(O)OC[C@H]3O[C@@H](n4cnc5c(N)ncnc54)[C@H](O)[C@@H]3O)c2cc1C returned Pol kappa inh inactive[19.4 µM].
For Cc1ccc(NC(=O)c2nc[nH]c2C(=O)N2CCOCC2)c(C(=O)c2ccccc2)c1 the results were Pol kappa inh inactive, Pol beta inh inconclusive, POLI inh 79.4µM, FEN1 inh inactive, Pol eta inh inactive and WRN inhibitor inactive.
Screening CC(C)Cc1oc(C(=O)O)cc1CN1CCOCC1 returned Pol kappa inh inactive, Pol beta inh 89µM, POLI inh inactive, FEN1 inh inactive, Pol eta inh inactive and WRN inhibitor inactive.
For O=C(Cn1cc(S(=O)(=O)Cc2ccc(F)cc2)c2ccccc21)NCc1ccccc1Cl the results were Pol kappa inh inactive, Pol beta inh inconclusive, POLI inh inconclusive, FEN1 inh inactive and Pol eta inh inactive.
